We go through 27 compounds from PubChem BioAssay (Tox21).

Unmarked numbers belong to inactive results. Results filed as inconclusive are left out. The source made the active and inactive calls. Unless noted, the call rests on the fitted dose curve.

Assay [1] is described as follows: qHTS assay to identify small molecule agonists of the sonic hedgehog signaling (Shh) pathway (AID 1259368).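 Further: NIH/3T3-derived 3T3Gli1-Luc cells carrying a stable Gli1-driven firefly luciferase reporter; series mostly up to about 92 µM; nearly all actives have a fitted effect of over 15% in size.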 The method, boiled down:
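A Gli1 transcriptional response element controlled firefly luciferase in 3T3Gli1-Luc cells. Compounds and a positive control were added 4 hr after plating, and cells were incubated a further 24 hr at 37 C before luminescence detection.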
For orientation: In qHTS, concentration-response curves come from the screen itself.

The nature of assay [2]: qHTS assay to identify small molecule antagonists of the sonic hedgehog signaling (Shh) pathway (AID 1259369). Further: nearly all actives have a fitted effect of over 45% in size. Further: potency means the concentration at half of the fitted maximal effect. A digest of the protocol:
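For antagonist detection, the reporter line received test compounds together with conditioned medium, incubated 24hr at 37 C, 5% CO2, then luminescence was recorded following 30min room-temperature luciferase reagent incubation.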

Assay [3] in a line: qHTS assay to identify small molecule agonists of the androgen receptor (AR) signaling pathway in the presence of an antagonist - cell viability counter screen (AID 1259379; active means well fitted curve in the direction sought with a large enough effect in the repeat runs; an effect the other way counts as inactive or inconclusive; further: nearly all actives have a fitted effect of over 25% in size; further: potency means the concentration at half of the fitted maximal effect;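 on activity change, negative = cytotoxicity: MDA-kb2 human breast cancer cells carrying an MMTV luciferase reporter; series mostly up to about 92 µM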). A digest of the protocol:
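Seed MDA-kb2 at 3,000 cells/well; incubate 5 hr, 37C, 0% CO2. Add nilutamide to 3.0uM final, then pin compounds at 15 concentrations. Incubate 16 hr. Add CellTiter-Fluor at 15 hr, read fluorescence after 1 hr.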

Assay [4] in a line: qHTS assay to identify small molecule antagonists of the estrogen receptor beta (ER-beta) signaling pathway - cell viability counter screen (AID 1259382; active means well fitted curve in the direction sought with a large enough effect in the repeat runs; an effect the other way counts as inactive or inconclusive; further: nearly all actives have a fitted effect of over 55% in size; further: potency means the concentration at half of the fitted maximal effect; on activity change, negative = cytotoxicity: series mostly up to about 92 µM). The method, boiled down: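 In this multiplexed counter screen, cells were seeded at 2,000 per well in medium with 2% charcoal-stripped FBS and incubated 6 hr before compound and 1nM final E2 were added. Sixteen hours later, ATP-based luminescence reported viability.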

The target of assay [5] is Estrogen receptor (Homo sapiens) (UniProt P03372). In words: qHTS assay to identify small molecule agonists of the estrogen receptor alpha (ER-alpha) signaling pathway in the presence of an antagonist (AID 1259383). Further: top concentration of the series differs between compounds; nearly all actives have a fitted effect of over 15% in size. The method, boiled down:
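Stably transfected VM7Luc4E2 reporter cells, kept 5 days in charcoal-stripped serum, received ICI-182,780 at 10.0nM final before compound addition. Following 22hr incubation at 37C and 5% CO2, luciferase signal was read by luminescence.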

Assay [6] deals with Estrogen receptor beta (Homo sapiens) (UniProt Q92731). Kind of assay: qHTS assay to identify small molecule agonists of the estrogen receptor beta (ER-beta) signaling pathway (AID 1259377; active means well fitted activation curve with a large enough effect in the signal ratio in the repeat runs, not every such curve was filed as active; the % refers to the signal ratio). The method, boiled down: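 Ratiometric beta-lactamase FRET read-out came after 2 h substrate loading at room temperature. It followed 16 h compound treatment at 37C of GripTite HEK293T cells carrying a UAS-bla reporter, plated in 2% charcoal-stripped FBS medium.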

The target is the same in assay [7]. In words: qHTS assay to identify small molecule antagonists of the estrogen receptor beta (ER-beta) signaling pathway (AID 1259378; active means well fitted inhibition curve with a large enough effect in the signal ratio in the repeat runs, not every such curve was filed as active; the % refers to the signal ratio; further: potency means the concentration at half of the fitted maximal effect). The method, boiled down:
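Antagonist mode: compounds added to beta-lactamase reporter HEK293T ER-beta-UAS cells stimulated with E2 (1nM final), 16 hr at 37C. LiveBLAzer B/G FRET substrate, 2 hours room temperature, fluorescence read-out.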

Assay [8] in a line: qHTS assay to identify small molecule agonists of the estrogen receptor beta (ER-beta) signaling pathway - cell viability counter screen (AID 1259380; active means well fitted curve in the direction sought with a large enough effect in the repeat runs; an effect the other way counts as inactive or inconclusive; further: nearly all actives have a fitted effect of over 30% in size; further: potency means the concentration at half of the fitted maximal effect). A digest of the protocol: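 CellTiter-Glo read, 30 min RT, same wells as bla assay; cells ER-beta-UAS-bla HEK293T; 16 hr compound, 37C; medium 2% charcoal-stripped FBS.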
Assay [9] is described as follows: qHTS assay to identify small molecule agonists or antagonists of the thyroid stimulating hormone receptor (TSHR) signaling pathway - wild type cell line counter screen (AID 1259384). A digest of the protocol:
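Counter screen in untransfected Hek293: compounds (15-point titration, triplicate) plus phosphodiesterase inhibitor Ro20-1724 added after 18 h plating; 30 min RT. Intracellular cAMP via competitive d2/cryptate immunoassay, 1 h incubation.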

Assay [10] concerns the target Androgen receptor (Homo sapiens) (UniProt P10275). Kind of assay: qHTS assay to identify small molecule agonists of the androgen receptor (AR) signaling pathway in the presence of an antagonist (AID 1259381). Further: nearly all actives have a fitted effect of over 15% in size. The method, boiled down:
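Test compounds at 15 concentrations were incubated for 16hr with MDA-kb2 reporter cells in presence of 3.0uM nilutamide (final). Signal: ONE-Glo luciferase luminescence.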
On the % scale 0 is the no-effect control and ±100 the full control effect.

Sequence of Estrogen receptor (Homo sapiens) (P03372 whole entry, looked up): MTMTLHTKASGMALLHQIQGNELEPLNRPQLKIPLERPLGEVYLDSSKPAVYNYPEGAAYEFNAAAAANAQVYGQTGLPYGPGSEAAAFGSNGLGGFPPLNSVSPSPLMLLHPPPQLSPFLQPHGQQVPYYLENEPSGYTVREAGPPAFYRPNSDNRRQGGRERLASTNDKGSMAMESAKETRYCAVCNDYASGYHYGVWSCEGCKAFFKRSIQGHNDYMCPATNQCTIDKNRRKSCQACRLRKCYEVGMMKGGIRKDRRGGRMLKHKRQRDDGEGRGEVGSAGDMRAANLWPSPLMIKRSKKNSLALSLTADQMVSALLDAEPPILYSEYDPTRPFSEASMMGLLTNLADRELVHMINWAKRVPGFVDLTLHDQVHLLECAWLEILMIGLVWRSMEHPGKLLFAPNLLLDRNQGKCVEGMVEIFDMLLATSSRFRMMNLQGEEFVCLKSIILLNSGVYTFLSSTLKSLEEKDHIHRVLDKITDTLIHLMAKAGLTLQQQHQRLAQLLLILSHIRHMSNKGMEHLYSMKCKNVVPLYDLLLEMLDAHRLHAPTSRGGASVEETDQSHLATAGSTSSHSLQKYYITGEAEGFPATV
Sequence of Androgen receptor (Homo sapiens) (P10275 whole entry, looked up): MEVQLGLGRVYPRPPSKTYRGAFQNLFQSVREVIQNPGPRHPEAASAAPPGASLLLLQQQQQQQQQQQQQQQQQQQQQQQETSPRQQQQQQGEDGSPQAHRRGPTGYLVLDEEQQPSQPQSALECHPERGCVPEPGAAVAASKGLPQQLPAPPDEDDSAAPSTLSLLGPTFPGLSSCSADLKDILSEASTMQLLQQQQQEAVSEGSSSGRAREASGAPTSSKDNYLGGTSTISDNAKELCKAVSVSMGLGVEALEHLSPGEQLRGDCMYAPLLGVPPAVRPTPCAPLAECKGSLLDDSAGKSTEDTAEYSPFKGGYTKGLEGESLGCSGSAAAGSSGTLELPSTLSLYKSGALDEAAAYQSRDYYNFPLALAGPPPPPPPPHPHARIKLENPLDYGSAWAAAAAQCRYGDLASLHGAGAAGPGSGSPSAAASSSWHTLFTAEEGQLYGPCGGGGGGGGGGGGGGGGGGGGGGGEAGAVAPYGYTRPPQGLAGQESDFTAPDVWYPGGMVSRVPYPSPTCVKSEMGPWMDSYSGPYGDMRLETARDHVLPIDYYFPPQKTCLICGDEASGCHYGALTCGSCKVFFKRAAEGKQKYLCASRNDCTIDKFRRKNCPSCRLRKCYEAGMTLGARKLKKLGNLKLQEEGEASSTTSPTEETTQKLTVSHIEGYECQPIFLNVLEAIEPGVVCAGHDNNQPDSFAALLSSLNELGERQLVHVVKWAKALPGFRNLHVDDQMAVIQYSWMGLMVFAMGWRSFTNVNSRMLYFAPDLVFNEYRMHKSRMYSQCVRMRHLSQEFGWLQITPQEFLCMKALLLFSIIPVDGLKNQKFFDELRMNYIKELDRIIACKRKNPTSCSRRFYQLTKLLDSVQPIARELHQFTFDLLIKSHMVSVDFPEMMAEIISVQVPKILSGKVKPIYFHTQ
Sequence of Estrogen receptor beta (Homo sapiens) (Q92731 whole entry, looked up): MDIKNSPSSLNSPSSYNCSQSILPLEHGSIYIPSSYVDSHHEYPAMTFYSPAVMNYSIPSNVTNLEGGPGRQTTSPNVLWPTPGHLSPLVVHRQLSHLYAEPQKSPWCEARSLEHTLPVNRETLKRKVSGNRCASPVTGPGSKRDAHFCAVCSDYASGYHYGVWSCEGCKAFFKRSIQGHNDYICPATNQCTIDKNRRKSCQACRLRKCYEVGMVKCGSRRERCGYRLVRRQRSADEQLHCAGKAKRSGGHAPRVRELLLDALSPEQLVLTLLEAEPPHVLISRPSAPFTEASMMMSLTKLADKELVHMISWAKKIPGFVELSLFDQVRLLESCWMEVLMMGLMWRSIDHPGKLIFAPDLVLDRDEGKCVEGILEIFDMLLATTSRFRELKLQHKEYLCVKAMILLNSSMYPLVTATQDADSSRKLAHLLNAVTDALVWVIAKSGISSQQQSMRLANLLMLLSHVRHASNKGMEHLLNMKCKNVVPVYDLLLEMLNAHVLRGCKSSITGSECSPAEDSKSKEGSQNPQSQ

In the case of `Nc1ccc(F)cc1`, the Potency entry in [1], in [2], in assay [3], in assay [4] and in assay [5] was “inactive” in each case.

Regarding `COC(OC)OC`, the Potency result in assay [1], in [6], in assay [7], in [3], in [8] and in assay [4] was “inactive” each time. Moreover, the Potency result in [5] and in assay [9] was “inactive” each time.

Regarding `CNS(=O)(=O)c1cc(C(=O)N2CCC(CCN3C4CCC3CC(n3c(C)nc5ccccc53)C4)(c3cccc(F)c3)CC2)c(Cl)cc1F` (stereo not given), the Potency entry in assay [1], in assay [10] and in assay [9] was “inactive” throughout. In addition, the Potency in [2] is 15.4 µM (active); in [8], 5.45 µM (active); in assay [4], 7.7 µM (active).

Turning to `c1ccc2sc(SSc3nc4ccccc4s3)nc2c1`, the activity change in assay [1] was 1.97% [at 18.9 µM, stronger effect = higher value]. The activity change, negative = inhibition in [2] was 7.11% [at 19 µM]. In addition, the activity change, negative = cytotoxicity in assay [3] was 5.77% [at 19 µM]; in [4] it was -0.0017% [at 19 µM]. In assay [5], the activation is 2.07% [at 19 µM]. The cAMP activity change in assay [9] was 2.9% [at 18.9 µM, stronger effect = higher value].

For the compound `O=C(O)c1cccc(Oc2ccccc2)c1`, the Potency result in [1], in assay [2], in [3], in assay [8], in assay [4] and in [5] was “inactive” in each case. In assay [9], the Potency result is “inactive”.

Take `BrC(Br)C(Br)Br`: the Potency entry in assay [1], in assay [2], in [3], in [10], in assay [4] and in assay [5] was “inactive” in each case. Moreover, the Potency entry in assay [9] was “inactive”.

Take `CC(C)(C)S`: the Potency result in assay [1], in [2], in [3], in assay [8], in assay [4] and in assay [5] was “inactive” throughout. In addition, in assay [9], the Potency result is “inactive”.

In the case of `CC(C)N(C)C`, the Potency result in [1], in assay [2], in assay [3], in [8], in assay [4] and in assay [5] was “inactive” in each case. Further, the Potency result in assay [9] is “inactive”.

On to `CCCCCCCC(=O)OCCCCCC`, for which the Potency result in assay [1], in [6], in [3], in assay [8], in assay [10] and in assay [4] was “inactive” in each case. Moreover, the Potency entry in assay [9] is “inactive”.

Turning to `CCCC(=O)OC(=O)CCC`, the Potency entry in assay [1], in assay [6], in [7], in [3], in [8] and in assay [4] was “inactive” throughout. Moreover, the Potency result in assay [9] was “inactive”.

Regarding `OCC(CO)n1cnc(-c2ccc(F)cc2)c1-c1ccnc(Oc2ccccc2)n1`, the Potency entry in assay [1], in assay [7], in [3], in assay [8], in assay [4] and in assay [5] was “inactive” each time.

For `O=C(c1ccccc1)C1CCC1`, the Potency result in assay [1], in [7], in assay [3], in assay [8], in assay [4] and in assay [5] was “inactive” throughout. Further, the Potency entry in [9] is “inactive”.

As to `CNCc1ccc(NC(=O)c2c[nH]c3c2C(=O)CCC3)cc1`, the Potency result in [1], in assay [6], in assay [7], in assay [3], in [4] and in [9] was “inactive” in each case.

In the case of `CC(C)C1CCC(C(=O)N[C@H](Cc2ccccc2)C(=O)O)CC1` (stereo not given in full), the Potency entry in [1], in [6], in assay [7], in [3], in assay [4] and in [5] was “inactive” each time. Further, the Potency result in assay [9] was “inactive”.

Regarding `CC/C=C\C/C=C\C/C=C\CCCCCCCC(=O)OCC`, the Potency result in [1], in [6], in assay [3], in assay [4] and in assay [9] was “inactive” throughout.

On to `CCCCCCCCCCCCCCN(C)C`, for which the activity change in assay [1] is 1.14% [at 18.9 µM, stronger effect = higher value]. In addition, the activation in assay [6] is -2.25% [at 19 µM]; in assay [5] it was 2.36% [at 19 µM]. Moreover, the activity, negative = inhibition in assay [7] is 3.58% [at 19 µM]. Further, the values for the activity change, negative = cytotoxicity in [3] and in assay [4] were -0.611% [at 19 µM] and -7.95% [at 19 µM], respectively. The cAMP activity change in assay [9] was -2.36% [at 18.9 µM, stronger effect = higher value].

Turning to `COc1cc(S(=O)(=O)Nc2ccccc2)c(OC)cc1N`, the Potency entry in assay [1], in assay [6], in [7], in assay [3], in assay [4] and in assay [5] was “inactive” in each case. The Potency entry in assay [9] was “inactive”.

On to `Nc1nc(-c2ccc([N+](=O)[O-])cc2)cs1`, for which the Potency result in [1], in [6], in assay [7], in assay [3], in [4] and in assay [9] was “inactive” in each case.

For `CC(C)Cc1ccc(CC(=O)O)cc1`, the Potency entry in [1], in assay [6], in assay [3], in assay [8] and in assay [4] was “inactive” in each case.

In the case of `Cc1ccc(N(CC2=NCCN2)c2cccc(O)c2)cc1`, the Potency entry in [1], in assay [7], in assay [3], in [8], in assay [4] and in assay [5] was “inactive” each time. The Potency entry in assay [9] is “inactive”.

Consider `CC[C@H]1OC(=O)[C@H](C)[C@@H](O[C@H]2C[C@@](C)(OC)[C@@H](O)[C@H](C)O2)[C@H](C)[C@@H](O[C@@H]2O[C@H](C)C[C@H](N(C)C)[C@H]2O)[C@](C)(O)C[C@@H](C)C(=O)[C@H](C)[C@@H](O)[C@]1(C)O`, for which the Potency entry in [1], in assay [6], in [7], in assay [3], in [8] and in assay [4] was “inactive” in each case. For the same compound, in assay [9], the Potency result is “inactive”.

`CCN(CC)c1ccc(C(=C2C=CC(=[N+](CC)CC)C=C2)c2ccc(S(=O)(=O)O)cc2S(=O)(=O)[O-])cc1`: the Potency result in assay [1], in assay [7] and in assay [10] was “inactive” in each case. Moreover, the Potency in [3] and in assay [8] was 27.3 µM (active) each time.

`CC(C)(C)CCCCCCOC(=O)c1ccccc1C(=O)OCCCCCCC(C)(C)C`: the Potency entry in [1], in [7], in assay [3], in assay [8], in assay [4] and in assay [5] was “inactive” throughout. In [9], the Potency result is “inactive”.

As for `O=P(O)(O)Oc1ccccc1`, the Potency result in assay [1], in assay [6], in assay [7], in assay [3], in [4] and in assay [5] was “inactive” each time. Also, the Potency entry in assay [9] is “inactive”.

In the case of `Cc1c(C2(c3cc(Br)c(O)c(Br)c3C)OS(=O)(=O)c3ccccc32)cc(Br)c(O)c1Br`, the Potency entry in [1] and in assay [7] was “inactive” each time. The results for the Potency in assay [3] and in assay [8] were 14.9 µM (active) and 23.6 µM (active), respectively.

Take `CCCCCc1ccco1`: the Potency entry in [1], in assay [6], in assay [3], in assay [4] and in [9] was “inactive” each time. For the same compound, the Potency in [7] is 25.1 µM (active).

In the case of `Cc1ccc2nc(N)[nH]c(=O)c2c1Sc1ccncc1`, the Potency result in assay [1], in assay [6], in [3] and in assay [4] was “inactive” each time.
